An excerpt weighted towards active compounds, which were near 1.2% of everything screened.
Efflux pump mplx: antifungal efflux pump inhibition, Nile Red retention. S. cerevisiae Candida pump triplex. inhibition, % at 10 µM. actives 0.44% (n = 330,000);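 active = plate passing quality check with inhibition over a set limit, or well fluorescence over plate mean plus 4 SD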;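 also: Nile Red retained in pooled yeast measured as flow cytometry median fluorescence; 0% = buffer negative control and 100% = Enniatin B positive control; higher means more Nile Red kept so more efflux inhibition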
SRC3 inh: inhibits human SRC3 coactivator. HEK293 GAL4-SRC3 luciferase reporter, luminescence. inhibition, % at 3.6 µM. actives 0.17% (n = 360,000);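 active = inhibition above a per-campaign cutoff, the mean of all compounds plus 3 SD, cut at about 60% in these data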;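 also: 0% = DMSO-treated cells and 100% = gossypol-treated cells at 36 µM; higher means less SRC3-driven luciferase light from the GAL4 reporter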
Target sequence (Q9Y6Q9 whole entry, looked up, the tested form may be a part): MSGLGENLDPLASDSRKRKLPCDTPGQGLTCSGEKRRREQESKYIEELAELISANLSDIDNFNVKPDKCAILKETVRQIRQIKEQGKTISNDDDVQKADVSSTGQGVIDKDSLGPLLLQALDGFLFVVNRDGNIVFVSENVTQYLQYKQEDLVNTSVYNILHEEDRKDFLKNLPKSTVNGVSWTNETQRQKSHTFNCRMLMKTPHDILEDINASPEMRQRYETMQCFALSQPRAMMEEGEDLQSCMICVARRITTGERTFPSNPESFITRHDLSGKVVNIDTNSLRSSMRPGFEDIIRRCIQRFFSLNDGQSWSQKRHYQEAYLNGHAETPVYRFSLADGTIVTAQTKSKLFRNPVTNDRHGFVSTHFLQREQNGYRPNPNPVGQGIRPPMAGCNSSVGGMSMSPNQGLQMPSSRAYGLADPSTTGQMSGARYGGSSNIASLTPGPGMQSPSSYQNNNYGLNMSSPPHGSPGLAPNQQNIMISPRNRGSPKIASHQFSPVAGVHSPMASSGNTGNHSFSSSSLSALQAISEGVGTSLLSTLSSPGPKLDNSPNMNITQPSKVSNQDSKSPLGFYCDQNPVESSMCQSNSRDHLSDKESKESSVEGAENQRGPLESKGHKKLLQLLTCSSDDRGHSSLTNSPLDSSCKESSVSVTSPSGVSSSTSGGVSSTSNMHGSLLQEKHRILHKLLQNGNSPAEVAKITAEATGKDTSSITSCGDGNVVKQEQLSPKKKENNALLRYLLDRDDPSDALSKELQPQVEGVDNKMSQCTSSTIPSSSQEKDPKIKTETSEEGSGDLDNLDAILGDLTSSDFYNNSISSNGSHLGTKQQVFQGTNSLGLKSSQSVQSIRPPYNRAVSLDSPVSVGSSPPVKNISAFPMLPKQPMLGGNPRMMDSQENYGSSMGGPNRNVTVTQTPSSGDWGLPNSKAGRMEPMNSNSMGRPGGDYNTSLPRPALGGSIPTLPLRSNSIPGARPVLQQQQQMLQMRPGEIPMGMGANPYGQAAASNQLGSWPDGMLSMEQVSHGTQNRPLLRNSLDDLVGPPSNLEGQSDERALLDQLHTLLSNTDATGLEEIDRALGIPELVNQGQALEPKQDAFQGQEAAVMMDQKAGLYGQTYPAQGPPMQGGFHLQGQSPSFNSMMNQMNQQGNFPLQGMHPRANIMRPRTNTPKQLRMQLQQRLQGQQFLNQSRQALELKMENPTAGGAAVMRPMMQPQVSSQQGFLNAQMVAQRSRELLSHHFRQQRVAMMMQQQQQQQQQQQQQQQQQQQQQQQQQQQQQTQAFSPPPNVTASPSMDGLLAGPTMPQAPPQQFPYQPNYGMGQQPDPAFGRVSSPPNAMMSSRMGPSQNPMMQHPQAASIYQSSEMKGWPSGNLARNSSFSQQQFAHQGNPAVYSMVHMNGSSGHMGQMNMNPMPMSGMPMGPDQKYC
COUP-TFII inh: inhibitors of human COUP-TFII (NR2F2); inhibition, % at 8.6 µM; P24468; actives 0.7% (n = 370,000); HEK293T NGFI-A luciferase reporter, luminescence;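 active = inhibition above a per-plate cutoff, mean inhibition of test wells between control levels plus 3 SD, cut at about 38% in these data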;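 also: cells cotransfected with COUP-TFII expression vector driving the NGFI-A reporter; 0% = median of COUP-TF2 test wells and 100% = reporter-only cells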
SRC2 inh: inhibits human steroid receptor coactivator 2. Q15596. HEK293 GAL4-SRC2 luciferase reporter, luminescence. inhibition, % at 9 µM. actives 0.17% (n = 370,000);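 active = inhibition above the mean inhibition of all tested compounds plus 3 SD, set per campaign, cut at about 52% in these data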;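 also: 0% = DMSO treated cells and 100% = cells given Gossypol at 36 µM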
LRH-1 inv ag: NR5A2 inverse agonism in reporter assay; actives 0.13% (n = 360,000); HEK293T StAR-luciferase reporter, LRH-1 transfected, 24 h; O00482; AID 602396; inhibition, % at 3.6 µM;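 active = inhibition above the mean inhibition of all tested compounds plus 3 SD, cut at about 73% in these data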;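 also: 0% = DMSO wells and 100% = reporter-only cells lacking LRH-1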
NCOA1 inh: human NCOA1 inhibition. Q15788. HEK293 GAL4-SRC1 luciferase reporter, luminescence. actives 0.12% (n = 360,000). AID 588354. inhibition, % at 3.6 µM;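 active = inhibition above the campaign mean plus 3 SD, with each screening campaign given its own cutoff, cut at about 60% in these data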;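 also: 0% = DMSO treated cells and 100% = gossypol at 36 µM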
VP16 Luc counter: inhibits VP16 reporter, flagging COUP-TFII antagonist hits | shares compounds with COUP-TFII inh | HEK293 Gal4-VP16 luciferase reporter, luminescence | inhibition, % at 8.5 µM | actives 25% (n = 2,500) | AID 687007; in the data active = inhibition above about 13%
NR2F2 inh conf: confirmation of human COUP-TFII (NR2F2) inhibitors; inhibition, % at 8.5 µM; HEK293 NGFI-A luciferase reporter, luminescence; shares compounds with COUP-TFII inh; AID 687008; actives 45% (n = 2,500);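 active = mean inhibition over three repeats above a set limit taken from the earlier primary screen, cut at about 38% in these data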;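 also: 100% = cells given the luciferase reporter alone without the COUP-TF2 vector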
* hit, by the source's call.

`Cc1ccc(NS(=O)(=O)c2ccc(C(=O)N3CCCCCCC3)cc2)cc1` gave Efflux pump mplx 0, SRC3 inh 13, COUP-TFII inh -5, SRC2 inh 17, LRH-1 inv ag 15 and NCOA1 inh -15.
For CCc1ccc(OC)c(S(=O)(=O)Nc2ccc(Cc3ccncc3)cc2)c1 the results were Efflux pump mplx 0, SRC3 inh 25, COUP-TFII inh 64*, SRC2 inh 23, LRH-1 inv ag 23, NCOA1 inh 22, VP16 Luc counter 4 and NR2F2 inh conf 36.
`O=C(NC1CCN(Cc2ccccc2)CC1)c1ccc2c(c1)[nH]c(=O)n2Cc1ccc(F)cc1` gave Efflux pump mplx 0, SRC3 inh 20, COUP-TFII inh 64*, SRC2 inh -1, LRH-1 inv ag 19, NCOA1 inh -8, VP16 Luc counter 3 and NR2F2 inh conf 34.
For Cc1ccc(-n2ncc3c2CCCC3NC(=O)c2ccoc2)cc1C (centres undefined) the results were Efflux pump mplx 0, SRC3 inh 6, COUP-TFII inh -3, SRC2 inh -10, LRH-1 inv ag 1 and NCOA1 inh -3.
`Cc1noc(C)c1S(=O)(=O)Nc1ccc(C(=O)Nc2ccc(OC(F)(F)F)cc2)cc1` gave Efflux pump mplx 0, SRC3 inh 7, COUP-TFII inh -9, SRC2 inh -7, LRH-1 inv ag -8 and NCOA1 inh -1.
`COc1cc(SC)ccc1C(=O)N1CCN(Cc2ccc3c(c2)OCO3)CC1` gave Efflux pump mplx 0, SRC3 inh 21, COUP-TFII inh 48*, SRC2 inh 32, LRH-1 inv ag -8, NCOA1 inh 13, VP16 Luc counter 5 and NR2F2 inh conf 10.
CC(=O)Nc1ccc(Nc2cc(N(C)C)c3nonc3c2[N+](=O)[O-])cc1 was read as Efflux pump mplx 0, SRC3 inh -15, COUP-TFII inh 5, SRC2 inh -18, LRH-1 inv ag -14 and NCOA1 inh 2.
For C#Cc1ccc(NC(=O)C2(C)CCN2C(=O)Cc2ccc(C(C)(C)C)cc2)cc1 (centres undefined) the results were SRC3 inh 8, COUP-TFII inh 61*, SRC2 inh 21, LRH-1 inv ag 42, NCOA1 inh 10, VP16 Luc counter 3 and NR2F2 inh conf 43*.
CC(C)(C)c1ccc(C(=O)NCc2ccc(Cl)cc2)cc1 was read as Efflux pump mplx 0, SRC3 inh -20, COUP-TFII inh 2, SRC2 inh -36, LRH-1 inv ag 1 and NCOA1 inh -19.
O=C(NC1CCS(=O)(=O)C1)Oc1ccc(Cl)cc1 (centres undefined) was read as Efflux pump mplx 0, SRC3 inh 12, COUP-TFII inh 5, SRC2 inh -7, LRH-1 inv ag -12 and NCOA1 inh -7.
CN1CCN(C(=O)c2c(O)c3cccc4c3n(c2=O)CC4)CC1 was read as Efflux pump mplx 0, SRC3 inh 6, COUP-TFII inh 3, SRC2 inh 0, LRH-1 inv ag -7 and NCOA1 inh -5.
For COc1cccc(N2CCN(c3ncnc4c3[nH]c3ccccc34)CC2C)c1 (centres undefined) the results were Efflux pump mplx 0, COUP-TFII inh 76*, SRC2 inh 61*, VP16 Luc counter 19* and NR2F2 inh conf 84*.
Screening COc1ccc(-c2nsc3c(N4CCCCC4)ncnc23)cc1 returned Efflux pump mplx 0, SRC3 inh 43, COUP-TFII inh 57*, SRC2 inh 33, LRH-1 inv ag 40, NCOA1 inh 54, VP16 Luc counter 3 and NR2F2 inh conf 63*.
Cc1ccc(Cn2nnc3c(=O)[nH]c(C4CCN(S(=O)(=O)c5cc(C)ccc5C)CC4)nc32)cc1 was read as Efflux pump mplx 0, SRC3 inh -6, COUP-TFII inh -1, SRC2 inh 10, LRH-1 inv ag 4 and NCOA1 inh 1.
Screening COc1cc(CNc2ncnc3c2ncn3[C@H]2CN(Cc3ccc(C(=O)O)cc3)C[C@@H](CO)O2)cc(OC)c1OC returned SRC3 inh -8, COUP-TFII inh 12, SRC2 inh -13, LRH-1 inv ag 11 and NCOA1 inh -3.
Screening COc1cccc(N2CCN(c3c4c(nc5ncnn35)CCC4)CC2)c1 returned Efflux pump mplx 0, SRC3 inh -5, COUP-TFII inh 55*, SRC2 inh 9, LRH-1 inv ag 21, NCOA1 inh -9, VP16 Luc counter -7 and NR2F2 inh conf 12.
`CC(C)CNc1ncnc2c1ncn2[C@H]1CN(Cc2ccc(-c3ccccc3)cc2)C[C@@H](CO)O1` gave SRC3 inh 7, COUP-TFII inh 61*, SRC2 inh -3, LRH-1 inv ag 12, NCOA1 inh 18, VP16 Luc counter 6 and NR2F2 inh conf 43*.
Screening O=C(Nc1ccncc1)Nc1ccc(Cl)cc1 returned Efflux pump mplx 0, SRC3 inh 10, COUP-TFII inh -13, SRC2 inh -5, LRH-1 inv ag -7 and NCOA1 inh -16.
For O=[N+]([O-])c1ccc(S(=O)(=O)Nc2ccc3c(c2)OCCO3)cc1 the results were Efflux pump mplx 0, SRC3 inh -17, COUP-TFII inh 10, SRC2 inh 11, LRH-1 inv ag 2 and NCOA1 inh -2.
`Cn1ncc2c(NCc3ccccc3)ncnc21` gave Efflux pump mplx 0, SRC3 inh 2, COUP-TFII inh 13, SRC2 inh -7, LRH-1 inv ag 8 and NCOA1 inh -3.
CCn1c(=N)n(CC(=O)C(C)(C)C)c2ccccc21 was read as Efflux pump mplx 0, SRC3 inh -20, COUP-TFII inh -17, SRC2 inh 21, LRH-1 inv ag -28 and NCOA1 inh -5.
CCc1nc2ccc(C(=O)Nc3ccc(NC(C)=O)cc3)cn2c1N(C)C(=O)Cc1ccccc1 was read as SRC3 inh -2, COUP-TFII inh 53*, SRC2 inh 13, LRH-1 inv ag -14, NCOA1 inh 7, VP16 Luc counter -8 and NR2F2 inh conf 3.
Screening CCN(CC)S(=O)(=O)c1cc(NC(=O)Cc2ccc(S(=O)(=O)N3CCOCC3)s2)ccc1Cl returned SRC3 inh 22, COUP-TFII inh 64*, SRC2 inh 32, LRH-1 inv ag 25, NCOA1 inh 14, VP16 Luc counter 3 and NR2F2 inh conf 30.
CC(=O)Nc1ccc(Nc2cc(C)nc3c(-c4ccccc4)cnn23)cc1 was read as Efflux pump mplx 0, SRC3 inh 28, COUP-TFII inh 42*, SRC2 inh 37, LRH-1 inv ag 16, NCOA1 inh 24, VP16 Luc counter -17 and NR2F2 inh conf 43*.
`COc1cc(/C=C2\COC/C(=C\c3ccc(O)c(OC)c3)C2=O)ccc1O` gave Efflux pump mplx 0, SRC3 inh 18, COUP-TFII inh 63*, SRC2 inh -56, LRH-1 inv ag -16, NCOA1 inh -13, VP16 Luc counter 13 and NR2F2 inh conf 19.
